The structures appear in SMILES notation. This is part of a sample that, as a whole, favours compounds with a hit. Of some 83,000 tested, about 20% had one in any assay.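 96-well plates, one dose, 48 hours. Percent growth reported; active if below 10.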 Values without a mark were called inactive. Active and inactive are the calls of the source.

Common to all, as to assay: NCI-60 one-dose screen, 48 h (100 = growth as untreated, 0 = no growth, -100 = all killed)
Common to all, as to conditions: 10 µM unless noted

Test [1] has as its system HCT-15 colon.
In test [2] the test system is HT29 colon.
For test [3], the system named is SNB-75 CNS.
Test [4] has as its system SNB-19 CNS.
In test [5] the test system is U251 CNS.
The subject of test [6] is PC-3 prostate.
The subject of test [7] is SK-MEL-5 melanoma.
Test [8] relates to UACC-62 melanoma.
The test system of test [9] is LOX IMVI melanoma.
Test [10] relates to SK-MEL-28 melanoma.

In the case of `COc1cc2cc(Oc3ccc(NC(=O)Nc4cc(C(F)(F)F)cc(C(F)(F)F)c4)cc3)c(C)nc2cc1OCCN1CCCCC1`, the growth was -82.4% (active) in test [1]; -64.8% (active) in test [2]; -97.7% (active) in [3]; -92.2% (active) in test [4]; -69.3% (active) in test [5]; -45.2% (active) in [6]. The growth in [7] is -49.9% (active); in [8], -84.9% (active); in test [9] it was -99.1% (active); in test [10] it was -95.5% (active).
Turning to `C#CC[C@H](N)C(=O)O`, the growth in test [1] was 100% [20 µM]; in test [2], 98.7% [20 µM]; in [3], 68% [20 µM]; in [4], 93.1% [20 µM]; in [5], 100% [20 µM]; in [6], 102% [20 µM]. Moreover, the growth in [7] is 102% [20 µM]; in [8] it was 95.4% [20 µM]; in [9], 94.7% [20 µM]; in test [10], 110% [20 µM].
For the compound `CO[C@H]1/C=C/O[C@@]2(C)Oc3c(C)c(O)c4c(c3C2=O)C(=O)C(/C=N/N(c2ccccc2)c2ccccc2)=C(NC(=O)/C(C)=C\C=C\[C@H](C)[C@H](O)[C@@H](C)[C@@H](O)[C@@H](C)[C@H](OC(C)=O)[C@@H]1C)C4=O`, the growth was -20.3% (active) in test [1]; -12.7% (active) in [2]; 19.6% in test [3]; 19.1% in test [4]; -72.7% (active) in test [5]; -2.79% (active) in test [6]. In addition, the growth in [7] was -88.2% (active); in test [8] it was -71.1% (active); in test [9], -81.1% (active); in test [10] it was -58.3% (active).
Turning to `COc1cc2oc(-c3cccc(C(=O)Nc4ccc(C)cc4)c3)cc(=O)c2c(OC)c1OC`, the growth in test [1] is 17.6%; in [2] it was 11.2%; in test [3] it was 45.5%; in test [4], 67.9%; in test [5], 42.1%; in [6], 45%. The growth in test [7] was -60.3% (active); in test [8], -33.8% (active); in test [9], -7.81% (active); in test [10] it was 7.12% (active).
For `NC(N)=N/N=C(/c1ccccc1)c1ccc(N)cc1`, the growth in test [1] is 106%; in test [2], 132%; in test [3], 122%; in [4] it was 106%; in test [5], 97.5%; in test [6], 127%. Besides, the growth in test [7] was 101%; in [8], 91.2%; in test [9] it was 95%; in test [10], 150%.
As for `CCN(CC)CCNc1ccc(C)c2sc3cc(C)ccc3c(=O)c12`, the growth in [1] is 21.2%; in [2] it was 1.25% (active); in test [3], 67.2%; in test [4] it was 57.6%; in test [5], 45.5%; in test [6], 41%. In addition, the growth in test [7] is 21.9%; in test [8], -15.2% (active); in test [9], 28.4%; in test [10] it was 74.5%.
`C[C@H]1[C@H](C)CC[C@]2(C(=O)N3CCN(C)CC3)CC[C@]3(C)C(=CC[C@@H]4[C@@]5(C)C/C(=C/c6cccnc6)C(=O)C(C)(C)[C@@H]5CC[C@]43C)[C@H]12`: the growth in test [1] was -79.8% (active); in [2] it was -79.3% (active); in test [3], -9.56% (active); in test [4], -95.9% (active); in test [5], -96% (active); in test [6], -79.6% (active). Besides, the growth in [7] was -97.6% (active); in test [8] it was -74.7% (active); in test [9] it was -97.1% (active); in test [10], -85.7% (active).
In the case of `O=C(Nc1ccc(N2CCCCC2)c(Cl)c1)c1ccc(Br)o1`, the growth is 61.1% in [1]; 73.7% in [2]; 60.7% in [3]; 78.3% in test [4]; 68.5% in test [5]; 58% in test [6]. For the same compound, the growth in [7] is -96.8% (active); in test [8], -40.2% (active); in [9] it was 2.04% (active); in test [10], 39.6%.
On to `c1ccc2[nH]c(SSc3nc4ncncc4[nH]3)nc2c1`, for which the growth in test [1] is 26.9%; in test [2], 29.5%; in test [3], 45.5%; in test [4], 84.4%; in [5], 54%; in test [6] it was 42.9%. In addition, the growth in test [7] was 28.1%; in [8], 12.7%; in test [9], 4.64% (active); in [10] it was 86%.
Take `COc1ccc(/C(C)=C(\c2ccc(Cl)cc2)c2ccc(OCCN(C)C)cc2)cc1F`: the growth in test [1] was 16.4%; in test [2], 8.32% (active); in test [3] it was 75.4%; in [4] it was 80%; in [5] it was 46%; in test [6], 51.2%. Besides, the growth in test [7] is 55%; in test [8], 42.3%; in test [9] it was -44.6% (active); in test [10], 30.9%.
For `Cl.[Pt].[c-]1ccccc1-c1ccccn1.c1ccc(P(c2ccccc2)C([PH+](c2ccccc2)c2ccccc2)[PH+](c2ccccc2)c2ccccc2)cc1`, the growth in test [1] is 7.95% (active); in test [2], 10.4%; in test [3] it was 7.24% (active); in test [4], 27.6%; in [5], 10.7%; in test [6], 9.46% (active). The growth in test [7] is -87.3% (active); in test [8] it was 16.8%; in [9], 12.1%; in test [10] it was 34%.
On to `O=C(/C=C/c1ccccc1)c1ccc2ccccc2c1`, for which the growth in test [1] was 48.5%; in test [2], 54.7%; in [3], 107%; in test [4], 99.3%; in [5], 93.2%; in [6] it was 90.1%. In addition, the growth in [7] is 92%; in test [8] it was 92.6%; in test [9] it was 89.3%; in test [10], 108%.
For the compound `COc1cc(-c2ccc(N=Nc3c(O)c(C(=O)Nc4ccccc4OC)cc4ccccc34)c(OC)c2)ccc1N=Nc1c(O)c(C(=O)Nc2ccccc2OC)cc2ccccc12`, the growth in test [1] is 101%; in test [2], 108%; in test [3], 74.8%; in test [4], 96%; in test [5] it was 94%; in test [6] it was 93.4%. Moreover, the growth was 98.9% in [7], 101% in test [8], 86.3% in [9] and 97.4% in test [10].

The values above are taken from PubChem BioAssay (NCI).
